In general, AC50 refers to the concentration at which the activity in the assay is half-maximal.

Structures are written as SMILES. Out of some 16,000 compounds screened, about 5,800 (36%) were called active. Another 23% or so got no clear call; they are omitted. Some of the results follow. Unmarked numbers belong to inactive results. The call rests on the fitted dose curve; in most records, active means well fitted curve in the direction sought with a large enough effect; inconclusive means small, poorly fitted or top-dose-only effect, or effect the other way; inactive means no such curve, though single readings can be large or run the other way.
On the % scale 0 is the no-effect control and ±100 the full control effect.

In this assay the target is Cytochrome P450 2C19 (Homo sapiens) (UniProt P33261). Put plainly: Cytochrome panel assay with activity outcomes. Conditions: recombinant CYP, pro-luciferin dealkylation, luminescence, p450-cyp2c19; series mostly up to 57.1 µM.
Cytochrome P450 2C19 (Homo sapiens), sequence (P33261 whole entry, looked up): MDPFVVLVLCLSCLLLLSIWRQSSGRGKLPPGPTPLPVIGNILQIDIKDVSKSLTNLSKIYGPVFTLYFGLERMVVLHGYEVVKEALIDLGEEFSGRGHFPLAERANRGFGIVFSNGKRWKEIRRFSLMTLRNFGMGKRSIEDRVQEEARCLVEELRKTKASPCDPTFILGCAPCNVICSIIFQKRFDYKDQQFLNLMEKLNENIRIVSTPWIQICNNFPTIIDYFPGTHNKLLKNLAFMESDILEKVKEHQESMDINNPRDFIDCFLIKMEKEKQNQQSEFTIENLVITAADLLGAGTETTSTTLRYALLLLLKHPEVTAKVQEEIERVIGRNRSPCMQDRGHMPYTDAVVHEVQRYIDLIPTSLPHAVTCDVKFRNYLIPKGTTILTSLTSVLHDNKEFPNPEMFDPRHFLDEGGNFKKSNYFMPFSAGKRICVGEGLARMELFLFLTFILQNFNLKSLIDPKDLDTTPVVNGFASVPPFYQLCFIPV
`CN(C)CCCNc1ncnc2nc[nH]c12`: the activity, negative = inhibition was 19.7% [at 11.4 µM].
Take `Cc1nnsc1SCC(=O)O`: the AC50 result was “inactive”.
Same read-out and setting: next, `Cc1ccc(-n2c(C)nnc2SCC(=O)N2CCc3ccccc3C2)cc1C`: 22.4 µM (active); `CCOc1ccccc1NC(=O)CSc1nnc(-c2cnccn2)n1C`: 15.8 µM (active); `CC(NC(=O)c1ccc(N2CCCC2=O)cc1)c1ccccc1` (stereo not drawn): “inactive”.
`COc1ccc2cc(C(=O)CCC(=O)O)ccc2c1`: the AC50 is 2 µM (active).
Still for that read-out and setting: under `COc1ccc2[nH]c(-c3ccccc3)c(CCNC(C)=O)c2c1` stands 7.94 µM (active).
On to `Nc1nc(SCc2ccccc2)c2ncn(Cc3ccccc3)c2n1`, for which the half-maximal activity concentration (AC50) is 2.51 µM (active).
Take `O=c1c(-c2ccc(F)cc2)nc2cnc(N3CCOCC3)nc2n1C1CC1`: the AC50 result is “inactive”.
With `C/C(=N\NC(=O)CSCc1ccc(Cl)cc1)c1ccc2c(c1)OCCO2`, the half-maximal activity concentration (AC50) is 1.26 µM (active).
On the same count and under the same terms, next, `Nc1cc(=O)nc(SCC(=O)Nc2cccc3ccccc23)n1CCc1ccccc1`: 14.1 µM (active); `CCCCCCCCCCCCCCCCCCc1ccc(C(=O)/C=C\C(=O)O)cc1`: “inactive”.
The same measure, in the same setting: under `COCC(=O)N1CCC2(CC1)CCN(C(c1ccccc1)c1ccccc1)CC2` stands “inactive”.
For `COC(=O)c1ccc(-n2cncn2)c(F)c1`, the half-maximal activity concentration (AC50) was 7.08 µM (active).
Consider `CC(=O)Nc1nnc(S(N)(=O)=O)s1`, for which the activity, negative = inhibition was 2.11% [at 25.6 µM].
`COCCn1c(C)cc(C2=NNC(=Nc3ccc(F)cc3)SC2)c1C`: the concentration at half-maximal activity (AC50) was 6.31 µM (active).
With `CC(C)Cn1cnc2c(SCc3ccccn3)nc(N)nc21`, the activity, negative = inhibition was 9.26% [at 11.4 µM].
As for `CSC1(SC2=NCCN2)SC2(NCCN2)S1`, the concentration at half-maximal activity (AC50) is 1.58 µM (active).
With `C/C(=N/S(=O)(=O)c1ccc(Cl)c(Cl)c1)OCC(C)(C)C`, the activity, negative = inhibition is 58.8% [at 11.4 µM].
Take `Nc1nc(NCc2ccccc2)nc(Nc2cccc(F)c2)c1[N+](=O)[O-]`: the AC50 result is “inactive”.
On the same count and under the same terms, under `COc1ccc(Br)cc1C(=O)Nc1ccc(Cc2ccncc2)cc1` stands 0.794 µM (active); under `NCCNC(=O)c1ncsc1-c1cccc(F)c1`, “inactive”.
Consider `COC(=O)N1CCC[C@@]2(CCN(C(=O)Nc3ccccc3)C2)C1`, for which the AC50 entry is “inactive”.
Same read-out and setting: under `CCn1c(C)c(/C=N/Nc2nc3ccccc3s2)c2ccccc21` stands 3.16 µM (active); under `CCCCn1nc2cc(C(=O)NCCCCc3ccccc3)ccc2c1OCC`, 22.4 µM (active); under `O=C(Nc1ccc(S(=O)(=O)N2CCCCC2)cc1)c1ccc(CN2CCc3ccccc3C2)cc1`, 7.94 µM (active).
Same read-out and setting: under `CN(C)Cc1ccccc1-c1cncnc1NCc1cccnc1` stands “inactive”; under `O=C(c1cnccn1)N1CCC2(CCN(Cc3nccs3)CC2)CC1`, “inactive”.
Still for that read-out and setting: under `CC(C)CN1CCC2(CC1)CCN(C(=O)c1cc(C(F)(F)F)cc(C(F)(F)F)c1)CC2` stands “inactive”.
Regarding `O=S(=O)(c1cnccc1N1CCN(CCO)CC1)N1CCCC1`, the activity, negative = inhibition is 33.1% [at 11.4 µM].
Take `COc1ccc(-n2c(=O)c(C)nc3cnc(Oc4ccccc4)nc32)cc1`: the AC50 result was “inactive”.
Same read-out and setting: next, `CC1CC(C)CN(C(=O)CNS(=O)(=O)c2ccc(Br)s2)C1` (stereo not drawn): 4.47 µM (active); `CC(=O)N[C@@H](C(=O)O)C(C)(C)SN=O`: “inactive”; `Cc1nc2ccccn2c1C(=O)N/N=C/c1ccccc1[N+](=O)[O-]`: “inactive”.
On the same count and under the same terms, next, `Cc1noc(C)c1C(=O)N1CCC2(CCN(Cc3cc(C(F)(F)F)cc(C(F)(F)F)c3)CC2)CC1`: “inactive”; `Cc1cccc2cc(CN(Cc3ccccc3)C(=O)c3cccc(F)c3)c(Cl)nc12`: 2.82 µM (active); `Nc1ccc(S(=O)(=O)Nc2cnc3ccccc3n2)cc1`: “inactive”.
In the case of `CON(c1nc(N(C)C)nc(N(C)C)n1)S(=O)(=O)c1ccccc1Cl`, the AC50 is 4.47 µM (active).
On the same count and under the same terms, next, `COc1cccc(/C(O)=C2/C(=O)C(=O)N(Cc3cccnc3)C2c2ccco2)c1` (stereo not drawn): 14.1 µM (active); `COc1cccc(-c2nc(N(C)C)c3ccccc3n2)c1`: 20 µM (active); `Nc1nc(Cl)cc(N2CCC(c3cc(-c4ccc(Cl)cc4Cl)n[nH]3)CC2)n1`: 3.98 µM (active).
The same measure, in the same setting: under `CCc1cc(C(c2ccccc2OC)N2CCOCC2)c(NC(=O)c2ccccc2)s1` (stereo not drawn) stands 11.2 µM (active).
Same read-out and setting: under `Cc1cc(NC(=O)NC(=O)c2ccc(F)cc2F)n[nH]1` stands 11.2 µM (active); under `COc1ccccc1CN1CCCC2(CCN(C(=O)c3cccn3C)CC2)C1`, “inactive”.
Take `COC(=O)[C@@H]1CC[C@H](C)[C@@H](c2ccc(C)cc2)N1C(=O)c1ccc(/C=N\OC[C@@H](O)[C@H]2O[C@H]3OC(C)(C)O[C@H]3[C@@H]2O)cc1`: the AC50 was 0.631 µM (active).
For the compound `CC1=C(C(=O)NCCN2CCN(C)CC2)C2(CCC(C)CC2)OC1=O` (stereo not drawn), the AC50 entry is “inactive”.
Take `CC(C)(CCc1nc2ccccc2[nH]1)C(=O)O`: the activity, negative = inhibition is -0.413% [at 11.4 µM].
Regarding `COc1cc(C(=O)NCCC(C)C)c([N+](=O)[O-])cc1OC`, the AC50 result was “inactive”.
Same read-out and setting: under `COCC(=O)N1CCC2(CCCN(c3ccncc3)C2)CC1` stands “inactive”; under `O=C(CSc1nc2ccccc2s1)NNC(=S)Nc1ccc(Br)cc1`, 2.82 µM (active).
The same measure, in the same setting: under `Cc1cc(C(=O)CSc2nnc(-c3ccccc3)o2)c(C)n1CC1COc2ccccc2O1` (stereo not drawn) stands 1.12 µM (active); under `CCN(CC(=O)Nc1ccc([N+](=O)[O-])cc1OC)c1ccccc1`, 5.62 µM (active).
Same read-out and setting: next, `CS(=O)(=O)Nc1cccc(-c2nc(NCCN3CCOCC3)c3ccccc3n2)c1`: “inactive”; `CCCCCCCCCCCCCCCCCCOC[C@@H](COP(=O)([O-])OCC[N+](C)(C)C)OC`: “inactive”; `CNc1oc(-c2ccc(Cl)cc2)nc1C#N`: 11.2 µM (active).
Regarding `C[C@@](O)(CNS(=O)(=O)c1ccccc1)c1ccccc1`, the half-maximal activity concentration (AC50) was 1 µM (active).
Consider `CCOC(=O)NNc1nncc2ccccc12`, for which the AC50 result was “inactive”.
The same measure, in the same setting: under `Cc1nc2cnc(N(C)C)nc2n(Cc2ccc(F)cc2)c1=O` stands 1.58 µM (active).
